Records with an inconclusive call do not appear. Activity calls are given as the source filed them. Calls follow the shape of the dose curve; as a rule, active = well fitted cell-killing curve with a large enough effect; inconclusive = small, poorly fitted or top-dose-only effect; inactive = no such curve, though single readings can be large or run the other way.
Assay: qHTS of pediatric cancer cell lines to identify multiple opportunities for drug repurposing: Primary screen for A673 cells (AID 1347092); also: nearly all actives have a fitted effect of over 45% in size
Settings: A673 Ewing sarcoma viability, CellTiter-Glo ATP luminescence, 48 h; series mostly up to 46 µM; activity change, negative = cytotoxic: at the top concentration
Source text: Drug repurposing or repositioning has been offered as a strategy for drug development in oncology programs. This approach has special potential for childhood cancers and other rare or orphan diseases, where the expected return on new drug development has been a disincentive to pharmaceuticals. […] In this project we exploit the poly-pharmacology of drugs to discover new indications via phenotypic screening of a panel of 19 well-characterized cell lines derived from solid tumors seen in children and adolescents. The goal is to identify approved drugs with previously unrecognized anticancer properties that has the potential to reveal new mechanisms and biological processes involved in carcinogenesis or drug resistance. We employed a titration-based paradigm (quantitative high-throughput screening or qHTS), where all compounds were tested at multiple concentrations for their effect on cell viability. Concentration-response curves (CRCs) were derived directly from the primary screen, and both potency and efficacy values were used to identify compounds with robust bioactivity profiles. We screened the NIH Chemical Genomics Center (NCGC) Pharmaceutical Collection (NPC) and Mechanism Interrogation Plate (MIPE) small molecule collections of approved and investigational compounds against these cell lines; and measured metabolically active cells after 48 hours of compound treatment as a proxy for cell viability. […] Assay Submitter: Nathalia J. Martinez, National Center for Advancing Translational Sciences, National Institutes of Health, Rockville, MD, USA; email: natalia.martinez@nih.gov. Shen, M et al. Quantitative high-throughput phenotypic screening of pediatric cancer cell lines identifies multiple opportunities for drug repurposing. Oncotarget 2017 Dec 19;9(4):4758-4772. PMID 29435139.
The cells were obtained from University of North Carolina (UNC), Pediatric Preclinical Testing Program (PPT), and Coriell Institute (CI). qHTS cell viability assay: Cells were assayed in growth media at a density of 500-1,000 cells/well. Five microliters of cells were dispensed into 1,536-well, white, solid-bottom, TC-treated plates (Greiner Bio One) using a multidrop dispenser and incubated at 37 degrees C, 5% CO2, under a humidified atmosphere for 5 hours. Twenty-three nanoliters of compounds and controls (neutral control DMSO or positive control bortezomib at final concentration of 2.3 uM) were subsequently transferred by Kalypsys pintool. For primary screens, the MIPE collection was tested at 11-point dilutions (final concentrations range from 0.78 nM to 46 µM) and the NPC collection at 8-point dilutions (final concentrations range from 0.59 nM to 46 µM). Compounds tested in follow-up screens were assayed at 11-point dilutions. Cells were incubated for 48 hours, followed by addition of 3 uL of CellTiter-Glo (Promega). After a 15min incubation at room temperature, samples were analyzed for luminescence intensity using a ViewLux High-throughput CCD imager equipped with clear filters.
% is scaled to controls: 0 for no effect and ±100 for the full control effect; potency is read from the fitted curve at half-maximal effect.

Row | SMILES | activity change, negative = cytotoxic | Potency
1 | O=C(Oc1ccccc1)c1ccccc1O | -2.28% (inactive) | 
2 | CC(=O)OCC(=O)[C@@]1(O)[C@H](OC(C)=O)C[C@H]2[C@@H]3CCC4=CC(=O)C=C[C@]4(C)[C@@]3(F)[C@@H](O)C[C@@]21C | 16.2% (inactive) | 
3 | CCOC(=O)C(O)c1ccccc1 (stereo not given) | 8.86% (inactive) | 
4 | CC1(C)O[C@@H]2C[C@H]3[C@@H]4CCC5=CC(=O)C=C[C@]5(C)[C@@]4(F)[C@@H](O)C[C@]3(C)[C@]2(C(=O)CO)O1 | -1.82% (inactive) | 
5 | C/C(=C1\CCOC(=O)S1)N(C=O)Cc1cnc(C)nc1N | -2.55% (inactive) | 
6 | COC(=O)c1cc(Cl)c(NC(C)=O)cc1OC | -9.21% (inactive) | 
7 | Cc1cnc(NS(=O)(=O)c2ccc(N)cc2)nc1 | 7.07% (inactive) | 
8 | O=C(O)CNC(=O)CNC(=O)CNC(=O)CSC(=O)c1ccccc1 | 0.0662% (inactive) | 
9 | CCOC(=O)O[C@]1(C(=O)OCCl)CC[C@H]2[C@@H]3CCC4=CC(=O)C=C[C@]4(C)[C@H]3[C@@H](O)C[C@@]21C | 5.91% (inactive) | 
10 | Nc1ccc([N+](=O)[O-])c(C(F)(F)F)c1 | 2.44% (inactive) | 
11 | O=C(O)c1[nH]n(-c2ccc(S(=O)(=O)O)cc2)c(=O)c1N=Nc1ccc(S(=O)(=O)O)cc1 | -13.2% (inactive) | 
12 | O=C(OCC(O)CO)c1ccccc1Nc1ccnc2c(C(F)(F)F)cccc12 (stereo not given) | -10.4% (inactive) | 
13 | O=C(O)CCC(=O)OC[C@@H](NC(=O)C(Cl)Cl)[C@H](O)c1ccc([N+](=O)[O-])cc1 | 6.58% (inactive) | 
14 | CN(CC1(C)CCCO1)S(=O)(=O)c1ccc(Cl)c(S(N)(=O)=O)c1 (stereo not given) | 9.65% (inactive) | 
15 | Cc1ncc([N+](=O)[O-])n1C | 7.12% (inactive) | 
16 | CCCC(=O)Nc1ccc(O)c(C(C)=O)c1 | 11% (inactive) | 
17 | CO/N=C(/C(=O)N[C@@H]1C(=O)N2C(C(=O)O)=C(Cn3nnc(C)n3)CS[C@H]12)c1csc(N)n1 | 8.49% (inactive) | 
18 | C[C@H](CN1CCCC1)C(=O)c1ccc(C(F)(F)F)cc1 | -1.2% (inactive) | 
19 | O=C(CCCl)NCc1ccccc1 | 8.65% (inactive) | 
20 | COCCOCC(OC)OC | 11.1% (inactive) | 

Row | SMILES | activity change, negative = cytotoxic | Potency
21 | Cc1ccc(-c2ccccc2C#N)cc1 | -0.0758% (inactive) | 
22 | Cc1nc([N+](=O)[O-])cn1-c1ccc([N+](=O)[O-])cc1 | -4.95% (inactive) | 
23 | COC(=O)c1cc(Cl)ccc1OC | -1.48% (inactive) | 
24 | O=C(CO)[C@@H](O)[C@H](O)[C@@H](O)CO | -3.37% (inactive) | 
25 | CN(C(=O)C(Cl)Cl)c1ccc(OC(=O)c2ccco2)cc1 | -13.2% (inactive) | 
26 | CC(C)=CCC/C(C)=C/CC/C(C)=C/CCC(=O)OC/C=C(\C)CCC=C(C)C | -0.383% (inactive) | 
27 | CC(=O)OCC[N+](C)(C)C | -0.556% (inactive) | 
28 | CC(=O)O[C@@H]1C(=O)O[C@@H]2[C@H]1OC(=O)[C@@H]2OC(C)=O |  | 13.3 µM (active)
29 | OCCOCCN1CCN(C(c2ccccc2)c2ccc(Cl)cc2)CC1 (stereo not given) | -2.2% (inactive) | 
30 | CO/N=C(\C(=O)O)c1csc(NC(=O)CCl)n1 | -0.135% (inactive) | 
31 | CN(C)CCOC(c1ccccc1)c1ccc(Br)cc1 (stereo not given) | -6.43% (inactive) | 
32 | CC(C)(C)c1ccc(C(=O)CCCCl)cc1 | -15.2% (inactive) | 
33 | NS(=O)(=O)c1cc2c(cc1Cl)CN(C1CCCCC1)C2=O | 17.4% (inactive) | 
34 | COc1cc(NS(=O)(=O)c2ccc(N)cc2)nc(C)n1 | 9.86% (inactive) | 
35 | CC1(C)S[C@@H]2[C@H](NC(=O)C(c3ccccc3)S(=O)(=O)O)C(=O)N2[C@H]1C(=O)O (stereo not given in full) | -1.09% (inactive) | 
36 | COc1cc(S(N)(=O)=O)cc(C(=O)O)c1OC | 1.4% (inactive) | 
37 | CCCCCCCCCCCCCCCC[n+]1ccccc1 |  | 1.68 µM (active)
38 | COc1cc(C=O)ccc1O | 1.52% (inactive) | 
39 | CN1CCN(N)CC1 | -4.18% (inactive) | 
40 | CCCCC(=O)OCC(=O)[C@H]1[C@H](C)C[C@H]2[C@@H]3C[C@H](F)C4=CC(=O)C=C[C@]4(C)[C@@]3(F)[C@@H](O)C[C@@]21C | 4.93% (inactive) | 

Reference: PubChem BioAssay (NCATS)
